From PubChem BioAssay
SF-1 inh: SF-1 (human) inhibition; inhibition, % at 10 µM; AID 525; CHO-K1 Gal4-SF-1 LBD luciferase reporter; 65,000 compounds, 0.55% hits; Q13285;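 active means inhibition above the mean inhibition of all tested compounds plus 3 SD, cut at about 48% in these data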;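 further: 0% = SF-1 transfected cells with DMSO and 100% = mock-transfected cells lacking SF-1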
Target sequence (Q13285 whole entry, looked up, the tested form may be a part): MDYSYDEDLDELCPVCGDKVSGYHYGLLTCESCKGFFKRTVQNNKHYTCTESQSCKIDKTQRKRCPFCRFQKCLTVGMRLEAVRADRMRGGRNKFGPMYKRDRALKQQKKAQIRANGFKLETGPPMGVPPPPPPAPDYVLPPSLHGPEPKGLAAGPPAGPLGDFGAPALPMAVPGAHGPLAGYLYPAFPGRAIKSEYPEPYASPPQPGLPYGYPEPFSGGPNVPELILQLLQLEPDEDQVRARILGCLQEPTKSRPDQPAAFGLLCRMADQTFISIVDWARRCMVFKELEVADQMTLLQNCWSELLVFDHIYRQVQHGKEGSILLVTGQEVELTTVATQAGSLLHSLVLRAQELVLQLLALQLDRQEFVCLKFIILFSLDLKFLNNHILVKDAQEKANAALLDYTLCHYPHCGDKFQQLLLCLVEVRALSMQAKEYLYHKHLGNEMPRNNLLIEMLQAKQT
* = called active by the depositor. The full list was thinned out, with hits kept by preference.

SMILES | SF-1 inh
c1ccc(OCCSc2nnnn2-c2ccccc2)cc1 | -63
CN(C)c1nc(Oc2ccc(N)cc2)nc(N(C)C)n1 | -19
COc1ccccc1-n1nnnc1SCC(=O)Nc1cc(C)on1 | 3
CCOC(=O)N1CCN(C(=O)c2ccc3c(SCC(=O)O)c4c(nc3c2)CCC4)CC1 | 10
Oc1c(CN2CCN(c3ccccn3)CC2)cc(Cl)c2cccnc12 | 67*
c1ccc(-c2nc(NCC3CCCO3)c3ccccc3n2)nc1 (centres undefined) | 1
Cn1c(SCC(=O)Nc2cc(=O)n(C)c(=O)n2C)nnc1-c1cccs1 | -6
COCCOC(=O)C1=C(C)N=C2SCCC(=O)N2C1c1ccc(C(=O)OC)cc1 (centres undefined) | 8
CC1=CC(=C2C(=O)c3ccccc3C2=O)C=C(C)O1 | -42
Cc1cc(C)n2cc(CSc3nnnn3C)nc2n1 | -7
CCn1c2ccccc2c2cc(NC(=O)CSc3nnnn3-c3ccccc3)ccc21 | 70*
Cc1noc(C(=O)Nc2ccc3c(c2)OCO3)c1Cl | -61
CC1=C(C)CC(C(=O)c2ccccc2)C(C(=O)O)C1 (centres undefined) | 20
CC(C)(C)n1ncc2c(=O)n(CC(=O)NCc3ccc(F)cc3)cnc21 | -92
Cc1ccccc1S(=O)(=O)Cc1ccc(C(=O)N2CCN(c3cccc(C)c3C)CC2)o1 | 82*
COc1ccc(-c2nc(CSCC(=O)NCc3ccco3)c(C)o2)cc1 | 69*
COc1cc2nc(COc3ccc(C#N)cc3)n(CC#N)c(=O)c2cc1OC | 10
CC(=O)c1c(C)[nH]c(C)c1C(C)=O | 7
CC(C)(C)c1cc(CN2CCCC(O)C2)c(O)c(C(C)(C)C)c1 (centres undefined) | 14
CCOC(=O)C1CCN(C(=O)c2ccc(Cl)c(S(=O)(=O)N3CCOCC3)c2)CC1 | -4
Cc1ccccc1C(=O)Nc1ccc(Br)cn1 | -82
CCCCOC(=O)C(C)c1c(C)[nH]c(=S)[nH]c1=O (centres undefined) | -5
O=C(c1ccc(CS(=O)(=O)Cc2ccc(Cl)cc2)o1)N1CCCC1 | 5
CCCC(=O)N1CCN(c2ccc(NC(=O)c3cc4ccccc4o3)cc2Cl)CC1 | 48*
c1ccc(N2CCN(c3nc4cc5c(cc4s3)OCO5)CC2)cc1 | -55
SMILES | SF-1 inh
Cc1cc2c(cc1C)NC1(C(=O)Nc3ccccc31)C1=C(CC(C)(C)CC1=O)N2 (centres undefined) | -16
Cc1cc(/C=N/n2cnnc2)c(C)n1-c1ccc(OCc2ccccc2F)cc1 | 84*
O=C(Nc1ccc2sccc2c1)c1ccc(Cl)s1 | -60
CC(C)CCNC(=O)CN(CCN1CCOCC1)C(=O)Cn1nnc(-c2ccc(F)cc2)n1 | -12
O=S1(=O)C=C(Sc2nc3ccccc3s2)c2ccccc21 | 93*
O=C(Nc1ccccc1)c1cccc(-c2nnc(-c3ccccc3)o2)c1 | 63*
COc1cccc(CC(NC(C)=O)C(=O)NC2CCN(c3c4c(nc5ncnn35)CCC4)CC2)c1 (centres undefined) | -72
Cc1ccc2[nH]c3c(N4CCN(Cc5ccc6c(c5)OCO6)CC4)ncnc3c2c1 | 73*
CCc1ccc(-c2nc(CSCC(=O)N3CCN(c4ncccn4)CC3)c(C)o2)cc1 | 51*
CCOC(=O)Cn1c(=O)c2c(nc(Br)n2Cc2ccc(Cl)cc2)n(C)c1=O | 0
COc1ccccc1OCC(=O)Nc1ccc(S(=O)(=O)Nc2nc(C)cc(C)n2)cc1 | 3
CCn1cc(Br)c(C(=O)Nc2ccc(F)c(Cl)c2)n1 | -35
COc1ccc(CNC(=O)c2cccc(N3CCCC3=O)c2)cc1 | -24
Cn1c(=O)c2c(nc(SCCN3CCOCC3)n2Cc2ccc(Cl)cc2)n(C)c1=O | 4
O=C(Nc1cccc2ccccc12)c1cnccn1 | -63
CCOC(=O)NCC(C#CCN(CC)CC)N(CC)CC (centres undefined) | 8
COc1ccccc1CC(=O)N1CCN(c2cccc(C(F)(F)F)c2)CC1 | 48*
CCOC(=O)N1CCC(NC(=O)C2CCN(Cc3nc(-c4ccc(CC)cc4)oc3C)CC2)CC1 | 16
Cn1cccc1C(=O)NC(=O)CSc1nc2ccccc2s1 | 0
CC1CCCN(Cc2nc3c(c(=O)n(C)c(=O)n3C)n2CCCc2ccccc2)C1 (centres undefined) | 14
COC(=O)C(C)n1cnc2c(cnn2-c2ccc(Cl)cc2)c1=O (centres undefined) | -53
O=C(CSc1n[nH]c(-c2ccncc2)n1)NC1CCS(=O)(=O)C1 (centres undefined) | 10
CCOC(=O)N1CCC(NC(=O)C2CCCN(S(=O)(=O)c3cccnc3)C2)CC1 (centres undefined) | 6
Cc1ccc2c(c1)c1ncnc(N3CCC4(CC3)OCCO4)c1n2C | -67
O=C(COC(=O)Cn1cnc2ccccc21)NCCC1=CCCCC1 | -4
SMILES | SF-1 inh
c1ccc(CCc2nc(-c3ccccn3)no2)cc1 | -35
CCOP(=O)(c1c(F)c(F)c(F)c(F)c1F)C1(O)CCCCC1 (centres undefined) | 0
CCSc1nnc(Nc2ccccc2)s1 | -54
OC1CCCCC1Sc1nc2ccccc2s1 (centres undefined) | -59
COc1cc(C2C3C(=O)N(Cc4ccccc4)C(=O)C3ON2c2ccccc2)cc(OC)c1O (centres undefined) | -1
O=C(CSc1nnnn1C1CCCC1)Nc1cccc(NC(=O)c2ccco2)c1 | -3
CN(c1ccccc1)S(=O)(=O)c1ccc(C(=O)Nc2nnc(-c3ccc(F)cc3)o2)cc1 | 1
COc1ccc(NC(=O)Nc2cccc(C)n2)cc1 | -64
Cc1cccc(-n2ncc3c(N4CC(C)CC(C)C4)ncnc32)c1 (centres undefined) | -51
CC(C)c1ccc2oc(-c3cc(N)ccc3O)nc2c1 | 60*
CC(C)Sc1nnc(Nc2ccccc2)s1 | -106
CCCCC1CCC(c2nc(-c3ccccn3)no2)CC1 (centres undefined) | -52
COc1cc2c(C#N)c(N3CCc4ccccc4C3)nc(N)c2c(N)n1 | -8
O=C(CNC(=O)c1ccccc1C(=O)O)c1ccccc1 | -56
Nc1ccc2oc(CCc3ccccc3)nc2c1 | -79
Clc1ccc(-n2ncc3c(N4CCCCCC4)ncnc32)cc1 | 76*
COCCN(CC(=O)NCc1ccccc1)C(=O)CCC(=O)Nc1nccs1 | -15
COCCCNC(=O)c1ccc(NS(C)(=O)=O)cc1 | 2
COc1ccc(Cn2c(C3CC3)nc3ccc(NC(=O)c4ccco4)cc3c2=O)cc1 | -59
Cn1c(-c2ccccc2)cc2c3no[n+]([O-])c3ccc21 | 73*
O=C(NC1CC1)C1CC(=O)N(C2CCCCC2)C1 (centres undefined) | -2
Cc1cccc(NC(=O)Nc2ccc(C#N)cc2)n1 | 71*
O=C(CSc1nnnn1C1CC2CCC1C2)Nc1ccnc2ccccc12 (centres undefined) | 76*
O=C(CN(Cc1ccco1)C(=O)CNS(=O)(=O)c1ccc(F)cc1)NCCc1ccccc1 | -2
c1ccc(OCCSc2ncnc3nc[nH]c23)cc1 | -24
SMILES | SF-1 inh
CC(=O)NCc1ccc(-c2csc(N)n2)s1 | 7
Cc1cc(C)c2[nH]c(=O)c(C(c3nnnn3Cc3ccc4c(c3)OCO4)N3CCCCC3)cc2c1 (centres undefined) | 12
Clc1ccc(-n2ncc3c(N4CCCC4)ncnc32)cc1 | 61*
O=C(Nc1nc2cc3c(cc2s1)OCO3)C1=COCCO1 | 62*
Cc1ccc(C)c(S(=O)(=O)Nc2ccc(S(=O)(=O)Nc3onc(C)c3C)cc2)c1 | 7
CC1CCCCN1C(=O)C1CC(c2ccc(F)cc2)=NO1 (centres undefined) | -63
Cn1cccc1CNC(=O)Nc1ccc(Cl)c(Cl)c1 | -66
COc1ccc(OC)c(C(=O)CSc2nc3c(c(=O)n(C)c(=O)n3C)n2C(C)C)c1 | 9
